PubChem BioAssay AID2732 (Emory University Molecular Libraries Screening Center, 2010)
The whole screen tested about 220,000 compounds, of which about 8,200 (3.7%) were called active.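 How the source made its calls: active means compounds that reduced the stress-induced luciferase reporter signal by more than about 70% of percent inhibition (limit read from the data); inactive means the rest.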 What follows is part of a selection rich in actives, with near analogues and random picks from the rest.

Experiment: blockers of ER-stress CHOP reporter expression – cell-based, unfolded protein response, luciferase reporter, primary screen (AID 2732);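 further: 0% = tunicamycin plus vehicle and 100% = wells without tunicamycin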
Details: CHO-K1 CHOP-promoter luciferase, tunicamycin-induced, 15-18 h; at 10 µM; stronger effect = higher value

inhibition, active:
C=C(C)COc1ccc(-c2n[nH]c(C)c2-c2ccccc2)c(O)c1 112%, COC(=O)c1ccc(Oc2nc(Nc3ccc(F)cc3)nc(N3CCCC3)n2)cc1 73.6%, Cc1ccc(NC(=O)NC(=O)N(C2CCCCC2)S(=O)(=O)c2ccccc2)cc1 84%, Cc1ccc(-c2csc(-c3c[nH]c4ccccc34)n2)cc1 98.1%, NC(=O)c1sc2nc3c(c(-c4ccccc4)c2c1N)CCC3 70.9%, Cn1cc(/C=C/c2nc3ccccc3c(=O)n2-c2cccc([N+](=O)[O-])c2)c2ccccc21 86%

inhibition, inactive:
Cc1cccc(-n2c(C)cc(/C=N\NC(=O)c3cccs3)c2C)c1 13.8%, O=[N+]([O-])c1ccc2c(c1)C(O)n1nc(-c3ccccc3)nc1S2 (centres undefined) 37.2%, COCCn1c(SCC(=O)Nc2cc(OC)ccc2OC)nc2c(c1=O)SC(C)C2 (centres undefined) -5.89%, O=c1c(-c2ccc(Cl)cc2)[n+]([O-])c2ccccc2n1OCc1nc2ccccc2[nH]1 11.1%, CC(NC(=S)NNS(=O)(=O)c1ccc(C(C)(C)C)cc1)c1ccccc1 (centres undefined) 51.7%, O=C(NNS(=O)(=O)Cc1ccccc1)c1ccc([N+](=O)[O-])cc1 0.23%, Cc1cc2nc3c(=O)n(Cc4ccccc4)c(=O)[nH]c3nc2cc1N 3.92%, CCOC(=O)c1c(NC(=O)NC(C)(C)C)sc2c1CCN(C)C2 16.3%, Cc1cccc(C)c1NC(=O)CSc1ccc([N+](=O)[O-])cn1 -10.4%, Nc1nc(SC23CC4CC(CC(C4)C2)C3)ns1 11.6%, COc1ccc(-c2ccc(OC(=O)NC3CCS(=O)(=O)C3)cc2)cc1 (centres undefined) 20.4%, Cc1ccc(S(=O)(=O)NCCSc2ccccc2)cc1[N+](=O)[O-] 33.3%, CC(C)(CCl)C(=O)Nc1ccc(Sc2ccc(F)cc2)cc1 68%, CCOc1cc(NC(=O)c2ccccn2)c(OCC)cc1NC(=O)c1ccc(OC)cc1 -5.86%, Cc1cc(C)cc(NS(=O)(=O)c2ccc(F)cc2)c1 10.9%, CC1=NNC(=O)C1CC(=O)N/N=C/c1ccncc1 (centres undefined) 9.24%, CC(C)=NN1C(=O)c2ccccc2NC1(C)C 2.15%, O=C(CCl)Nc1cccc(CP(=O)(c2ccccc2)c2ccccc2)c1 -134%, CCCC(=O)NC(Nc1ccccc1OC)C(Cl)(Cl)Cl (centres undefined) 21.3%, COc1cccc(NC(=O)c2ccc(S(=O)(=O)N(C)C)cc2)c1 -15.2%, COC(=O)c1ccc(S(=O)(=O)N(CCO)Cc2ccccc2)n1C -4.99%, O=C(O)C(NS(=O)(=O)c1cccc2nsnc12)c1ccccc1 (centres undefined) 16%, Cc1cccc(OCC(=O)NC(=S)Nc2ccccc2N2CCOCC2)c1 47.7%
